Results filed as inconclusive are left out. Entries that show only a call come without a potency. Calls of active or inactive are those of the source. Calls come from the whole dose curve; as a rule, active = well fitted cell-killing curve with a large enough effect; inconclusive = small, poorly fitted or top-dose-only effect; inactive = flat fitted curve, though single readings scatter.
test: Quantitative highthroughput screen to assess conditional lethalithy of P12 Ichikawa cells grown in Human Plasma-Like Medium with dialyzed fetal bovine serum (HPLM+ds) (AID 1963879); settings: ATP luminescence, 48 h; Potency: viability; series mostly up to 45.8 µM; note: nearly all actives have a fitted effect of over 35% in size
From the text: Assay Provider: Jason Cantor Ph.D.
Department of Biochemistry
University of Wisconsin-Madison, Madison, WI, USA
Chemical screening studies have identified drug sensitivities across hundreds of cancer cell lines but most putative therapeutics fail to translate. Discovery and development of drug candidates in models that more accurately reflect nutrient levels in human blood is a major challenge. Here we performed high-throughput screens in conventional versus Human Plasma-Like Medium (HPLM) to identify compounds that were "missed" when screening using the artificial culture condition. Sets of conditional anticancer compounds spanned phases of clinical development and included non-oncology drugs were assessed. […] We also traced conditional phenotypes for several chemotherapeutics to availability of HPLM-specific metabolites and confirmed others for compounds whose reported targets are encoded by nonessential genes. Our findings establish generalizable strategies for exploiting conditional lethality in HPLM to reveal therapeutic candidates and mechanisms of action in cancer cells.
Described herein are the results of each viability screens against three cell lines: NOMO1 (an acute myeloid leukemia cell line); P12-Ichikawa (a T-cell acute lymphoblastic leukemia); and SEM (a B-cell ALL). Each assay was screened using 3 different cell culture media: homemade human plasma-Like medium with 10% dialyzed fetal bovine serum (HPLM+ds); RPMI1640 with 10% untreated FBS and 5mM glucose (RPMI+s); and RPMI1640 with 10% dialyzed fetal bovine serum and 5 mM glucose (RPMI+ds).
PROTOCOL TABLE (as described by Inglese J, Shamu CE and Guy RK. 2007)
SEQUENCE No. (e.g., 1, 2, 3, etc.); […] (e.g., Cells, Incubation, Reagent, etc.); VALUE and DESCRIPTION.
1; Cells; 5 uL; white, solid bottom 1536-well Greiner assay plate.
2; Compounds; 23 nL; Kalypsis pin tool (Wako USA) equipped with a 1536-well pin head to transfer to the assay plates.
3; Incubation; 48 hours; 37C incubation.
4; Reagent; 3 uL; CellTiter Glo (Promega).
5; Incubation; 5 min, room temperature
6; Detection; Luminescence, Viewlux PerkinElmer.
NOTES (numbers refer to Sequence numbers above)
1. Briefly, 5 ul of cell reagent was dispensed using a Multidrop Combi Dispenser. The NOMO1 and SEM cells were plated at 500 cells/well and the P12-Ichikawa line at 1000 cells/well.
2. After seeding the cells, 23 nL of MIPE 4.1 library compounds (in DMSO) were added to each plate using a Kalypsys 1536 Pintool dispenser. Bortezomib at final concentration of […] and DMSO were added to each plate as positive and negative controls respectively. For each screen, MIPE 4.1 compounds were added over an eleven-point concentration range […] in 3-fold dilutions.
3. Each plate was covered with a stainless steel gasketed lid to prevent evaporation and incubated for 48 hour at 37C, 95% relative humidity, and 5% CO2.
4-5. Three microliter CellTilter-GloTM luminescent substrate mix (Promega) reagent was added to the assay plate and incubated at room temperature for 5 min.
6. The luminescence signal was measured using a ViewLux (PerkinElmer) multiplate reader with a 2 second exposure time per plate. Data for each compound were normalized as percent viability such that measurements for DMSO and the empty well controls in each plate were defined as 100% and 0%, respectively.
Potency is the fitted concentration of half-maximal effect.

Row | Structure (SMILES) | Potency
1 | COc1ccc2c(c1OC)CN1CCc3cc4c(cc3C1C2)OCO4 (stereo not given) | 2.64 µM (active)
2 | CCC1(c2ccc(N)cc2)CCC(=O)NC1=O (stereo not given) | inactive
3 | C[C@](O)(CS(=O)(=O)c1ccc(F)cc1)C(=O)Nc1ccc(C#N)c(C(F)(F)F)c1 | inactive
4 | O=[N+]([O-])c1ncc[nH]1 | inactive
5 | CCOc1ccccc1-n1c(C(C)N2CCN(C(=O)COc3ccc(Cl)cc3)CC2)nc2ccccc2c1=O (stereo not given) | 0.741 µM (active)
6 | CCN(CC)C(=O)c1ccc(C2=CC3(CCNCC3)Oc3cccc(O)c32)cc1 | inactive
7 | C[C@]12CC[C@H]3[C@@H](CCC4=CC(=O)CC[C@@]43C)[C@H]1CC[C@H]2O | inactive
8 | c1cc2c(cc1[C@H]1OC[C@H]3[C@H]1CO[C@H]3c1ccc3c(c1)OCO3)OCO2 | inactive
9 | NC1=NC(=O)N2CC12 (stereo not given) | 7.43 µM (active)
10 | c1ccc(CCCN2CCN(CCOC(c3ccccc3)c3ccccc3)CC2)cc1 | inactive
11 | C[C@@H]1O[C@@H](O[C@@H]2C=C3CC[C@@H]4[C@@H](CC[C@]5(C)[C@H](c6ccc(=O)oc6)CC[C@@]45O)[C@@]3(C)CC2)[C@H](O)[C@H](O)[C@H]1O | 0.0209 µM (active)
12 | C#CCN(C)[C@H](C)Cc1ccccc1 | inactive
13 | CC(C)[C@]12O[C@@H]1[C@@H]1O[C@]13[C@]1(O[C@H]1C[C@@H]1C4=C(CC[C@@]13C)C(=O)OC4)[C@H]2O | 0.0012 µM (active)
14 | Cc1c(C(=O)Nc2cccc(C(F)(F)F)c2)cc(-c2ccccc2)n1CCCN1CCOCC1 | inactive
15 | C[C@]12CC[C@@H]3[C@@H](CCC4=CC(=O)CC[C@@H]43)[C@@H]1CC[C@@H]2OC(=O)CCc1ccccc1 | inactive
16 | Oc1ccc2c3c1O[C@H]1c4[nH]c5c(c4C[C@@]4(O)[C@@H](C2)N(CC2CC2)CC[C@]314)C[C@@]1(O)[C@H]2Cc3ccc(O)c4c3[C@@]1(CCN2CC1CC1)[C@H]5O4 | inactive
17 | O=P1(N(CCCl)CCCl)NCCCO1 (stereo not given) | 10.5 µM (active)
18 | Cn1c(CCCC(=O)O)nc2cc(N(CCCl)CCCl)ccc21 | inactive
19 | C=C1C[C@H]2[C@H]3CCC(=O)[C@@]3(C)CC[C@@H]2[C@@]2(C)C=CC(=O)C=C12 | inactive
20 | C[C@]12CC[C@H](O)CC1=CC[C@H]1[C@H]3CCC(=O)[C@@]3(C)CC[C@@H]12 | inactive

Row | Structure (SMILES) | Potency
21 | CC(=O)O[C@@]12CO[C@H]1C[C@H](O)[C@@]1(C)C(=O)[C@H](O)C3=C(C)[C@@H](O)C[C@@](O)([C@@H](OC(=O)c4ccccc4)[C@@H]21)C3(C)C | 10.5 µM (active)
22 | NCC1(CC(=O)O)CCCCC1 | inactive
23 | CC(O)=C(C#N)C(=O)Nc1cc(Br)ccc1Br | inactive
24 | CC(C)(C)[C@]1(O)C[C@@H]2OC(=O)C[C@@]23C(=O)O[C@@H]2OC(=O)[C@H](O)C213 (stereo not given in full) | inactive
25 | C[C@]12Cc3cn[nH]c3C[C@@H]1CC[C@@H]1[C@H]2CC[C@@]2(C)[C@H]1CC[C@]2(C)O | inactive
26 | C=C(C)[C@H]1Cc2c(ccc3c2O[C@@H]2COc4cc(OC)c(OC)cc4[C@@H]2C3=O)O1 | 3.72 µM (active)
27 | C=C[C@@H]1CN2CCC1C[C@H]2[C@H](O)c1ccnc2ccccc12 (stereo not given in full) | inactive
28 | COc1ccc(C(=O)c2c(C)n(CCN3CCOCC3)c3ccccc23)cc1 | inactive
29 | CC(=CCCC1=CCC(C2=CC(=O)OC2O)OC1O)CCC1=C(C)CCCC1(C)C (stereo not given) | inactive
30 | CC[C@@H](C(N)=O)N1CCCC1=O | inactive
31 | CC(=O)OCC1=C(C(=O)O)N2C(=O)[C@@H](N)[C@@H]2SC1 | 1.48 µM (active)
32 | CC(=Cc1csc(C)n1)[C@@H]1C[C@H]2O[C@@H]2CCC[C@H](C)[C@@H](O)[C@@H](C)C(=O)C(C)(C)[C@@H](O)CC(=O)O1 | inactive
33 | CC(=Cc1csc(C)n1)[C@@H]1C[C@H]2O[C@]2(C)CCC[C@H](C)[C@@H](O)[C@@H](C)C(=O)C(C)(C)[C@@H](O)CC(=O)O1 | inactive
34 | O=C(N[C@@H](COc1ccc2[nH]c(=O)[nH]c2c1)c1ccccc1)c1cccn(Cc2ccc(F)c(F)c2)c1=O | 5.26 µM (active)
35 | COc1ccc2c(c[n+](C)c3c4cc5c(cc4ccc23)OCO5)c1OC | 16.6 µM (active)
36 | CN1CCN(c2ccc([N+](=O)[O-])c3no[n+]([O-])c23)CC1 | inactive
37 | Cc1[nH]nc2ccc(-c3cncc(OC[C@@H](N)Cc4c[nH]c5ccccc45)c3)cc12 | 1.66 µM (active)
38 | C[C@]12CCC(=O)C(O)=C1CC[C@@H]1[C@H]3CCC(=O)[C@@]3(C)CC[C@@H]12 | inactive
39 | CC(C)[C@H]1C(=O)N[C@H](CO)Cc2c[nH]c3cccc(c23)N1C | inactive
40 | CNCC(O)c1ccc(O)cc1 (stereo not given) | inactive
